Assay outcomes from PubChem.
IL1B secr inh = qHTS for Inhibitors of Inflammasome Signaling: IL-1-beta AlphaLISA Primary Screen | THP-1 LPS/ATP IL-1B secretion, AlphaLISA, 16 h; hits give low values | activity change, % at 57.5 µM | actives 4.7% (n = 360,000) | AID 743279, 2014; in the data active means activity change below about -50%; inconclusive means mostly about -30% to -49%
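THP-1 cells pretreated 1 hr with compounds (up to 57.5 uM final), then stimulated with LPS (250 ng/mL final) plus ATP (1.25 mM final); secreted IL-1B measured by AlphaLISA after 16 hr, decreased signal indicating inhibition.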
TDP1 cell noCPT = qHTS for Inhibitors of human tyrosyl-DNA phosphodiesterase 1 (TDP1): qHTS in cells in absence of CPT | Potency, µM (titrated, usually from 46.2 µM), without a hit: top-dose activity change, negative = growth inhibition, hits mostly inhibitors | AID 686978, 2013 | DT40 Tdp1-/- hTDP1 cells, no CPT, ATP luminescence, 48 h | actives 15% (n = 420,000); further: potency means the concentration at half of the fitted maximal effect; nearly all actives have a fitted effect of over 55% in size
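DT40 Tdp1-/-;hTDP1 cells, no CPT (DMSO vehicle only), 400 cells/well; compounds pin-transferred; ≥48 hr, 37 °C; CellTiter-Glo 30 min RT dark, luminescence read.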
ELG1 repair inh = qHTS screen for small molecules that inhibit ELG1-dependent DNA repair in human embryonic kidney (HEK293T) cells expressing luciferase-tagged ELG1; HEK293T ELG1-luciferase reporter, luminescence, 16 h; DNA damage induced by 5-fluorouridine; Potency, µM (highest dose often 46.1 µM), for the others: top-dose activity change, negative = inhibition, actives largely listed as inhibitors; actives 2.3% (n = 330,000); AID 504467, 2011; further: potency means the concentration at half of the fitted maximal effect; nearly all actives have a fitted effect of over 55% in size
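Quantitative HTS, concentration-response format. 2,000 cells/well co-treated with 5-fluorouridine and compound, 16 hr in 5% CO2 at 37 °C; ONE-Glo luminescence read after 30 min.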
HT1080 IDH1KD tx = qHTS for induction of synthetic lethality in tumor cells producing 2HG: qHTS for the HT-1080-IDH1KD cell line; actives 2% (n = 360,000); Potency, µM (doses to about 46.1 µM), inactives show at the top dose activity, negative = toxicity, usual class: cytotoxic; HT-1080 IDH1 knockdown viability, ATP luminescence, 48 h;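 further: potency means the concentration at half of the fitted maximal effect; 0% = DMSO wells and -100% = cell-free medium wells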
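CellTiter-Glo luminescence after 48 h compound exposure at 37 degrees C of IDH1-knockdown HT-1080 cells in 5% FBS RPMI. %Activity scaled between DMSO wells and cell-free media wells, with curves fitted and assigned curve classes.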
DT40 TDP1 CPT = qHTS for Inhibitors of human tyrosyl-DNA phosphodiesterase 1 (TDP1): qHTS in cells in presence of CPT; chicken DT40 Tdp1-/-;hTDP1 cells + 20 nM CPT, ATP luminescence, 48 h; Potency, µM (doses to about 46.2 µM), for inactives: at the top dose activity change, negative = growth inhibition, hits mostly inhibitors; actives 12% (n = 420,000); further: potency means the concentration at half of the fitted maximal effect; nearly all actives have a fitted effect of over 55% in size
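Chicken DT40 Tdp1-/- cells stably complemented with human TDP1 were seeded at 400 cells/well in medium containing 20 nM camptothecin, exposed to pin-transferred compounds, and grown at 37 °C for at least 48 hr. Viability was read as ATP luminescence.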
HT1080NT lethal = qHTS for induction of synthetic lethality in tumor cells producing 2HG: qHTS for the HT-1080-NT fibrosarcoma cell line; actives 1.6% (n = 360,000); Potency, µM (doses to about 46.1 µM), for inactives: top-dose activity, negative = less viability, actives largely listed as cytotoxic; HT-1080-NT fibrosarcoma viability, CellTiter-Glo ATP luminescence, 48 h;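 further: NT is the 2HG producing partner of a matched IDH1 knockdown line; potency means the concentration at half of the fitted maximal effect; 0% = DMSO-treated cells and -100% = media-only wells without cells; nearly all actives have a fitted effect of over 55% in size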
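HT-1080-NT fibrosarcoma cells (2HG-overproducing), 750 cells/well in RPMI with 5% FBS, dosed after 2 h and incubated 48 h at 37C. CellTiter-Glo luminescence normalized to DMSO and no-cell wells; concentration-response curves fitted and classed.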
Active calls of the source: *; ? = inconclusive; / = not tested or not shown; [ ] = remark or other dose. Hits are enriched below; roughly 19% of the tested compounds scored in any of these assays. Unless noted, the call rests on the fitted dose curve; in most records, active means well fitted curve in the direction sought with a large enough effect; inconclusive means small, poorly fitted or top-dose-only effect, or another doubt; inactive means no such curve, though single readings can be large; an effect the other way counts as inactive or inconclusive. Unless noted, on the % scale 0 is the no-effect control and ±100 the full control effect.

SMILES	IL1B secr inh	TDP1 cell noCPT	ELG1 repair inh	HT1080 IDH1KD tx	DT40 TDP1 CPT	HT1080NT lethal
COc1ccccc1Nc1nc(N)nc(-c2cc3ccccc3o2)n1	-20.7	?	-0.1%	0.7%	-28.5%	2.5%
CC1CCc2ccccc2N1CC(=O)Nc1cccc(S(=O)(=O)N2CCCC2)c1 (stereo unspecified)	-25.5	18.4µM*	-14.0%	-5.5%	16.4µM*	-9.6%
C/C=C(\C)C(=O)NCCN1C2=NC[C@@H](C)N2C[C@@H]1Cc1ccc(OC)cc1	-1.3	-5.4%	15.5%	-14.1%	-14.9%	1.5%
COc1ccc(C(c2nnnn2C2CCCC2)N2CCC(C)CC2)cc1 (stereo unspecified)	-16.9	23.1µM*	?	-6.7%	?	-9.6%
O=C(Cn1[nH]c(=O)c2ccccc2c1=O)OCC(=O)c1ccccc1Cl	-2.4	-1.3%	5.9%	-8.6%	2.7%	-1.0%
COC(=O)c1cccc(N2CCCC2=O)c1	-9.7	5.2%	6.3%	0.7%	-7.5%	0.0%
CCOC(=O)c1ccc2c(c1)N(Cc1cc(C)ccc1C)C(=O)c1ccccc1S2(=O)=O	/	16.4µM*	/	/	?	/
Cc1ncoc1C(=O)NC1CCCc2c1cnn2-c1cc(F)cc(F)c1 (stereo unspecified)	27.0	25.9µM*	/	0.0%	-29.0%	5.6%
CC1CC(C)CN(C(=O)C2CCN(S(=O)(=O)c3cccs3)CC2)C1 (stereo unspecified)	-4.1	?	7.6%	10.8%	0.2%	11.5%
CC(C)(C)C1CCC(CN2CCC(CN3C(=O)C(=O)NC[C@@H]3Cc3ccccc3)CC2)CC1 (stereo partly specified)	-56.4*	?	/	5.1%	?	0.1%
Cc1cccc(C(=O)Nc2cccc(C(=O)N3CCOCC3)c2)c1	15.5	-3.2%	?	15.6%	-2.1%	-0.5%
COC(=O)c1cc2oc3ccccc3c2n1CC(=O)Nc1ccc(OC)c(OC)c1	/	-7.6%	/	/	-19.5%	/
O=Cc1ccc(OCC(=O)NC(=O)NC2CCCCC2)cc1	6.0	?	-0.5%	-0.5%	?	4.1%
Cc1ccc(C)c(OCC(=O)N/N=C/c2ccc(N3CCOCC3)cc2)c1	-7.9	?	/	-0.8%	?	-0.3%
O=C(Nc1nc2ccc(S(=O)(=O)N3CCCC3)cc2s1)c1cccc(F)c1	/	11.6µM*	/	/	?	/
CC1(C(=O)Nc2cnc3ccccc3c2)CCN1Cc1ccc2ccccc2c1 (stereo unspecified)	-10.6	?	/	?	14.6µM*	?
CC(=O)N1CCC[C@H]1C(=O)NCC1Cc2cc(Cl)cc(-c3ccc4[nH]ccc4c3)c2O1 (stereo partly specified)	/	?	/	/	23.4%[9.04 µM]	/
Cc1ccccc1CN1C(=O)c2ccccc2S(=O)c2ccc(C(=O)NC3CCC(C)CC3)cc21 (stereo unspecified)	/	-28.6%	/	/	?	/
CCC1CN(C(=O)N2CCC(C(=O)NCCC3=CCCCC3)CC2)c2ccccc2O1 (stereo unspecified)	/	11.6µM*	/	/	16.4µM*	/
CCn1nc(NC(=O)c2ccccn2)c2cc3cccc(C)c3nc21	16.1	18.4µM*	-15.1%	26.4%	?	29.0%
O=[N+]([O-])c1ccc(NN=Cc2ccc(O)cc2)nc1	-3.5	-9.0%	/	-4.3%	5.5%	0.8%
CC(C(=O)Nc1ccc([N+](=O)[O-])cc1)N1CCN(C/C=C/c2ccccc2)CC1 (stereo unspecified)	-77.2*	?	?	-13.5%	?	-4.9%
COc1ccccc1N1CCN(C(c2cccs2)C(C)NC(=O)c2cccnc2)CC1 (stereo unspecified)	22.0	?	-16.6%	-12.3%	?	-5.2%
COc1cc(CN2CC(=O)N(c3cc(Cl)ccc3C)C2=S)cc(OC)c1OC	8.9	20.6µM*	?	-3.4%	20.6µM*	-26.6%
COc1ccc(C(C(=O)NC2CCCC2)N(C(=O)c2snc(C(N)=O)c2N)c2cccc(O)c2)cc1 (stereo unspecified)	-3.6	13µM*	16.4µM*	-7.3%	?	?
SMILES	IL1B secr inh	TDP1 cell noCPT	ELG1 repair inh	HT1080 IDH1KD tx	DT40 TDP1 CPT	HT1080NT lethal
CSCCC(NC(=O)c1ccco1)C(=O)N1CCN(c2ccccc2O)CC1 (stereo unspecified)	-9.0	?	9.7%	4.2%	-13.6%	2.4%
CN(CC(=O)Nc1ccc(Cl)cc1)C(=O)c1cccc(S(=O)(=O)N2CCN(Cc3ccccc3)CC2)c1	?	5.17µM*	?	-23.7%	5.8µM*	-2.4%
Cc1ccc(CNC(=O)C2CCN(S(=O)(=O)c3c(C)noc3/C=C/N(C)C)CC2)cc1	0.0	13.6%	3.1%	7.1%	0.9%	-0.4%
COc1ccc(C[C@H]2CN3C(=NC[C@@H]3C(C)C)N2C[C@H](C)NC(=O)c2ccc(C)c(Br)c2)cc1	-57.1*	18.4µM*	-1.2%	-25.6%	29.1µM*	-10.1%
Cc1cc(C)n(-c2ccc(NC(=O)C3CCCCN3C(=O)c3ccc(C)s3)cc2)n1 (stereo unspecified)	?	-24.3%	-10.7%	7.6%	-19.3%	-1.2%
CC1=C(C(=O)N2CCCCCC2)CC(CC(=O)NC2CCCC2)C(=O)N1Cc1ccccc1 (stereo unspecified)	-5.2	-16.0%	/	15.2%	-28.9%	13.8%
CCOC(=O)CSc1nc2cc(C)ccc2cc1C#N	3.9	10.3µM*	?	-0.6%	13µM*	-8.0%
COc1ccc(S(=O)(=O)N2CCC(C(=O)NCc3cccnc3)CC2)cc1Cl	-5.0	-8.2%	-3.3%	-1.0%	1.9%	3.1%
O=S(=O)(c1ccc2ccccc2c1)N1CCN(C(=S)Nc2ccc(F)c(Cl)c2)CC1	-69.0*	?	?	?	?	-21.7%
CC(C)NC(=O)C1CCCN(S(=O)(=O)c2cccs2)C1 (stereo unspecified)	-3.6	-3.7%	15.0%	9.3%	8.8%	11.8%
CC(C)(C)NC(=O)C(c1ccc(F)cc1)N(Cc1ccco1)C(=O)c1csnn1 (stereo unspecified)	-28.9	-12.3%	-11.1%	-4.6%	?	-4.8%
